Screening data: PubChem BioAssay, several laboratories
Shn3 inh set2: Schnurri-3 reporter inhibition in Clone20 osteoblasts | Clone20 osteoblast Shn3 3'UTR firefly luciferase, 24 h | inhibition, % at 12.5 µM | 360,000 compounds, 0.52% hits;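 active = mean inhibition of at least 75% with every replicate also reaching 75%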;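 note: 0% = median of neutral control wells and 100% = pilot-screen positive control compound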
HIF-2a block: blocks HIF-2a reporter activity; 360,000 compounds, 0.72% hits; 786-0 RCC cells HIF-2a reporter, luciferase luminescence, overnight; inhibition, % at 18.8 µM;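 active = inhibition of the luminescence signal of 40% or more relative to plate controls, in a single-dose primary screen at 18.75 µM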
KKLEB tox: counter-screen for CF NF-kB inhibitors: cytotoxicity | KKLEB CF airway cells viability, ATPlite luminescence, overnight; hits give low values; cells stimulated with P. aeruginosa culture filtrate | activity change (cytotoxicity), % at 5 µM | 360,000 compounds, 0.36% hits | AID 602141;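 active = corrected activity change at or below -50% at 5 µM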
Peg3 prom inh: inhibitors of Peg3 promoter | HeLa PEG-Prom luciferase reporter, luminescence, overnight | inhibition, % at 20 µM | 360,000 compounds, 1.7% hits;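 active = inhibition of at least 50% at 20 µM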
CF NFkB block: cystic fibrosis NF-kB activation inhibition | KKLEB NF-kB-GFP reporter, PAF-induced, GFP fluorescence overnight | 360,000 compounds, 0.86% hits | inhibition, % at 5 µM;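 active = at least 50% inhibition at 5 µM, scaled per plate between neutral and stimulator controls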;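 note: PAF is a Pseudomonas aeruginosa culture filtrate used as stimulus; plate controls were PAF-stimulated DMSO wells for no effect and unstimulated DMSO wells for full effect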
EBV LMP1 NFkB: reduces LMP1-driven NF-kappaB luciferase signal | LMP1-induced NF-kappaB luciferase reporter cells, luminescence | inhibition, % at 12.5 µM | 350,000 compounds, 0.69% hits; in the data active = inhibition above about 41%;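 note: 0% = neutral control wells and 100% = reference inhibitor control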
* = called active by the depositor; ? = inconclusive; / = no result shown. Shown are actives, neighbours in structure and some others; about 2.9% of the full set was active somewhere.

SMILES | Shn3 inh set2 | HIF-2a block | KKLEB tox | Peg3 prom inh | CF NFkB block | EBV LMP1 NFkB
CCCCCCCCCCn1c2c(c(=N)c3c1CCC3)CCC2 | 71 | 64* | -64* | 98* | 59* | ?
COc1cccc(NC(=O)CNC(=O)c2ccc(C)o2)c1 | -7 | 2 | 12 | -14 | -18 | -7
CN(Cc1ccccc1)c1nc(-c2ccc([N+](=O)[O-])cc2)nc2ccccc12 | 24 | -2 | -8 | 8 | 12 | 15
CN(C)CCNc1nc2sc3c(c2c(=O)n1CCc1ccccc1)CCCCC3 | -21 | -84 | -19 | 108* | 15 | -9
Cc1ccc(NC(=O)Cn2c(O)c(N=NC(N)=S)c3ccccc32)cc1 | 64 | 47* | -9 | 22 | 8 | 30
COC(=O)c1c(NC(=O)CC2SC(N)=NC2=O)sc2c1CCC(C(C)(C)C)C2 (stereo unspecified) | -1 | -5 | -6 | 26 | 2 | -10
COc1ccc(N2C(=O)C(Cl)=C(NCc3ccccc3)C2=O)cc1 | -17 | -28 | -3 | -2 | 7 | 65*
CCOc1ccc(NC(=O)N[C@@H](Cc2ccccc2)C(=O)O)cc1 | -6 | 24 | -5 | 3 | 10 | -7
COC(=O)c1ccc(COC(=O)C2CCN(S(=O)(=O)c3ccccc3C(=O)OC)CC2)cc1 | -4 | -6 | 10 | -16 | -3 | 0
Cc1cccc(CCN2C(N(C)C)=NC[C@@H]2C)c1 | -10 | -1 | 4 | -9 | -7 | -3
CCN(CC)c1ccc(-c2c(C#N)c(N)nc(OC)c2C#N)cc1 | 14 | 12 | -22 | 53* | 12 | 0
CC(C(=O)N1CCCC1)N(c1ccc(Cl)cc1)S(C)(=O)=O (stereo unspecified) | 12 | 15 | -1 | 13 | 5 | -2
Cc1ccc(-c2nnn(CC(=O)Nc3ccc(S(=O)(=O)N4CCC(C)CC4)cc3)n2)cc1 | 73 | 2 | -8 | 63* | -6 | -6
COc1ccc(NC(=O)CSc2ncccc2C(=O)OC(C)C)cc1OC | 87* | -17 | 5 | -16 | 6 | 21
COc1ccc(/C=N/Nc2nc(Nc3ccccc3)nc(N3CCCC3)n2)cc1[N+](=O)[O-] | 13 | -7 | 7 | 60* | -19 | -82
C[C@]12CCC(=O)C=C1CC[C@@H]1[C@@H]2CC[C@@]2(C)[C@H]1CC[C@]2(O)C(=O)CO | 29 | 9 | -3 | -11 | 22 | 38
CN1CCN(C2=Cc3cc(Cl)ccc3Sc3cc(F)ccc32)CC1 | -47 | 36 | -23 | 94* | 30 | -16
Nc1nc(=S)c2ncn([C@@H]3O[C@H](CO)[C@@H](O)[C@H]3O)c2[nH]1 | 19 | 6 | 15 | 62* | -10 | -40
c1ccc2nc(N3CCOCC3)cnc2c1 | -29 | -42 | 5 | -47 | -10 | -5
Cc1ccc(S(=O)(=O)NCCc2nc3ccccc3[nH]2)cc1 | 20 | 7 | 9 | -8 | -1 | -11
O=C(O)c1ccc(S(=O)(=O)c2ccc3c(c2)C(=O)N(c2ccc(Br)cc2)C3=O)cc1 | 4 | 7 | -9 | 5 | 13 | -7
CN(CC(=O)Nc1ccc(F)c(F)c1F)C(=O)c1cc(-c2ccncc2)nc2ccccc12 | 9 | 22 | -4 | 7 | -2 | 2
OCCN1CCN(C2Cc3cc(Cl)ccc3Sc3ccc(Cl)cc32)CC1 (stereo unspecified) (tested in a mixture with another compound) | -24 | 13 | -16 | 65* | 17 | -16
Cc1cc(-c2cccnc2)c(C#N)c(SCC#N)n1 | -1 | -4 | -3 | -4 | 11 | -1
COc1ccccc1NS(=O)(=O)c1cc(-c2cnc(C3CC3)o2)ccc1C | 14 | 25 | -11 | 52* | 11 | -8
SMILES | Shn3 inh set2 | HIF-2a block | KKLEB tox | Peg3 prom inh | CF NFkB block | EBV LMP1 NFkB
CC(=O)C1=C(C)NC(SCC(=O)c2ccc(Cl)c(Cl)c2)=C(C#N)C1c1ccco1 (stereo unspecified) | 3 | -7 | 0 | 13 | -12 | 5
CCCc1nc2oc3c(NCCN(C)C)ncnc3c2c2c1CCCC2 | 11 | 38 | -24 | 68* | 16 | -33
NC(Cc1ccccc1)c1csc(Nc2nncc3ccccc23)n1 (stereo unspecified) | -18 | -25 | -8 | 96* | 23 | /
CCOc1ccc(NC(=O)c2cnccn2)cc1 | -37 | -79 | 0 | -44 | -3 | 20
CCOC(=O)N1CCN(C2=C(NS(=O)(=O)c3ccc(C)cc3)C(=O)c3ccccc3C2=O)CC1 | 23 | -5 | 7 | 23 | 54* | 9
Cc1cc(NC(=O)CN2C(=O)NC(CC(C)C)C2=O)ccc1Br (stereo unspecified) | -2 | -19 | -6 | 18 | -2 | 5
